Screen size: about 400,000 compounds; about 2,100 (0.53%) were called active. Inconclusive results (about 14%) are left out. No rule for the calls is given here. Shown is part of a subset that was picked to be rich in actives.
Each molecule was assayed against Ataxin-2 (Homo sapiens) (UniProt Q99700) (assay: qHTS for Inhibitors of ATXN expression.).
Format: functional

Sequence of Ataxin-2 (Homo sapiens) (Q99700 whole entry): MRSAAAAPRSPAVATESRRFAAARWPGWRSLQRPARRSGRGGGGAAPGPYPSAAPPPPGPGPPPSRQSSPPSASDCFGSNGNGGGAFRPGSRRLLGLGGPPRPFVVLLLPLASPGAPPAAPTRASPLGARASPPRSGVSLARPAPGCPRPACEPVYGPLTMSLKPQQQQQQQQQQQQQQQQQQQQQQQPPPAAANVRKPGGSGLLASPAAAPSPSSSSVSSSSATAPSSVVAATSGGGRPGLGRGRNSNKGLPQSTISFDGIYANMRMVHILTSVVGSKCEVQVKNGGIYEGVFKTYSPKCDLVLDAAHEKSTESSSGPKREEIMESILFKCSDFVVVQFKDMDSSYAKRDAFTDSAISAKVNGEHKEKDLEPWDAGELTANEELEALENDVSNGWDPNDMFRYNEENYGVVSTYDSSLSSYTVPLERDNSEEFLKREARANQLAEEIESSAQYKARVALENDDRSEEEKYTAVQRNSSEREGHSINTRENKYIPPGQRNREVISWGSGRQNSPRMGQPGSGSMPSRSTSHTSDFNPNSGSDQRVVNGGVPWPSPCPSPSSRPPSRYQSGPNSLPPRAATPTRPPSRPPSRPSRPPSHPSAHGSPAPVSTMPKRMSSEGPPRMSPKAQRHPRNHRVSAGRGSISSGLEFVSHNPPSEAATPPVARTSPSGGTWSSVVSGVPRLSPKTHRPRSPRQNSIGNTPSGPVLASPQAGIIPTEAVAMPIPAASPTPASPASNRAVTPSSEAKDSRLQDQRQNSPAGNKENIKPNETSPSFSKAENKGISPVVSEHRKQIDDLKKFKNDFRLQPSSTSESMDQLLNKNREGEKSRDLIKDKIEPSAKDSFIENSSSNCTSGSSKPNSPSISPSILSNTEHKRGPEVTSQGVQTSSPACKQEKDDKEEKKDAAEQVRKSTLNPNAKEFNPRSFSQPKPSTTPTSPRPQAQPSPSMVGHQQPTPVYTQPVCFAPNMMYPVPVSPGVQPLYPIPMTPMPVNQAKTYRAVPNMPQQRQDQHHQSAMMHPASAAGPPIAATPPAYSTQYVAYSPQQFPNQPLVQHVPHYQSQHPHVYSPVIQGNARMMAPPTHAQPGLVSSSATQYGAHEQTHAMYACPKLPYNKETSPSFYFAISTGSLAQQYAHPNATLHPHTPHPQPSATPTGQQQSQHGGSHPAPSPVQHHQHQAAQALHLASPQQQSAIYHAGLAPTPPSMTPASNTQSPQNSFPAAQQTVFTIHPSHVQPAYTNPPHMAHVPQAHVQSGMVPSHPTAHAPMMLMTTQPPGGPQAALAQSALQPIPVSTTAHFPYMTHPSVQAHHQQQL

Row | Compound | Potency
1 | N#C/C(=C\Nc1ccc2c[nH]nc2c1)c1nc(-c2ccc(Cl)cc2)cs1 | inactive
2 | COc1ccc(C2=CC(c3ccc(N(C)C)cc3)n3nnnc3N2)cc1 (stereo unspecified) | inactive
3 | O=C1c2cccc3c(N4CCCCC4)ccc(c23)C(=O)N1c1ccccc1O | inactive
4 | COCOCCn1cc(CN2CCS(=O)(=O)N(Cc3ccc(-c4ccccc4)cc3)C(CC(C)C)C2=O)nn1 (stereo unspecified) | 39.8 µM (active)
5 | CCOC(=O)c1c(N)n(CCOC(=O)c2cccs2)c2nc3ccccc3nc12 | inactive
6 | CC[n+]1c(/C=C2\SC(c3ccccc3C)=CN2C)sc2ccccc21 | inactive
7 | C=CCN1C(=O)/C(=C/c2ccc(O)cc2)S/C1=N/c1nccs1 | inactive
8 | O=C(NCC(O)c1ccc([N+](=O)[O-])cc1)C1CCCCC1 (stereo unspecified) | inactive
9 | CCOc1ccccc1NC(=O)c1sc2nc(-c3ccc(OC)cc3)ccc2c1N | inactive
10 | CC(C)CN1C(=O)/C(=C/c2c[nH]nc2-c2ccccc2)SC1=S | 39.8 µM (active)
11 | CC(C)CCN1C(=O)C2(OCCCO2)c2cc(Cl)ccc21 | inactive
12 | Cc1ccc2cc(CN(Cc3ccc(F)cc3)Cc3nnnn3C3CCCC3)c(O)nc2c1 | 39.8 µM (active)
13 | COc1ccc(CNc2cccc3[nH]c(C(F)(F)F)nc23)cc1OC | inactive
14 | CCN1CCN(C(CC(C)C)c2nnnn2CS(=O)(=O)c2ccc(C)cc2)CC1 (stereo unspecified) | inactive
15 | CCCOc1ccc(C(=O)c2ccccc2C(=O)OC2CCOC2=O)cc1OCCC (stereo unspecified) | 39.8 µM (active)
16 | Nc1c(C(=O)NCCN2CCOCC2)c2nc3ccccc3nc2n1-c1ccccc1 | inactive
17 | CCN1C(=O)[C@@H]2Cc3c([nH]c4ccccc34)C(c3ccc(OC)cc3)N2C1=S (stereo partly specified) | inactive
18 | COC(=O)c1ccc(-c2sc3nc(N4CCOCC4)c4c(c3c2N)CCCC4)o1 | inactive
19 | CNC(=S)N/N=C(\C)c1ccc2c(c1)OCO2 | 44.7 µM (active)
20 | CCC(=O)Nc1cccc(C2=NN(c3ccccc3)C(c3ccc(OC)cc3)C2)c1 (stereo unspecified) | inactive
21 | CC(=O)C1=CCC(c2ccc(Br)cc2)N(S(=O)(=O)c2ccc(C)cc2)C1 (stereo unspecified) | 20 µM (active)
22 | CCOC(=O)CCc1c(C)c2ccc3c(c2oc1=O)CN(CCCO)CO3 | inactive

Row | Compound | Potency
23 | Oc1nc(-c2ccccc2)nc2sc(-c3ccccc3)cc12 | inactive
24 | CN1C2=CC=CC=CC2=[N+](C)C12C=CC(=[N+]([O-])[O-])C=C2[N+](=O)[O-] (stereo unspecified) | 20 µM (active)
25 | FC(F)(F)c1cccc(NC(S)=NCc2ccc(Cl)cc2)c1 | inactive
26 | N#Cc1c(NC(=O)/C=C/C(=O)O)sc2c1CCN(Cc1ccccc1)C2 | inactive
27 | O=C(COC(=O)Cc1ccsc1)NNC(=O)c1ccccc1 | inactive
28 | CCOc1cc(C2C3=C(CCCC3=O)N(CCC(=O)O)C3=C2C(=O)CCC3)ccc1OS(=O)(=O)c1ccc(C)cc1 | inactive
29 | OC[C@@H]1[C@@H](c2ccc(F)cc2)C(c2ccccc2)=NN1c1ccccc1 | inactive
30 | c1ccc(CNc2nc(NCc3ccccc3)c3ccccc3n2)cc1 | 39.8 µM (active)
31 | CC(NCc1cccc(OCc2ccccc2)c1)C(O)c1ccccc1 (stereo unspecified) | 25.1 µM (active)
32 | CCOCCCNC(=O)CN1CCN(S(=O)(=O)c2ccc3c(c2)CCC3)CC1 | inactive
33 | C=CCOc1ccc(/C=N\NC(N)=S)cc1 | 22.4 µM (active)
34 | CC(=O)Nc1ccc2cc3ccc(NC(C)=O)cc3nc2c1 | inactive
35 | COc1cc(OC)cc(-c2sc3ccc(OC)cc3c2C#CC2(N)CCCCC2)c1 | 39.8 µM (active)
36 | CC1CC(C)(C)N=C(S)N1CCC(=O)N1CCN(c2ccccc2)CC1 (stereo unspecified) | inactive
37 | Cc1ccc2nc(N3C(=O)C(O)=C(C(=O)c4ccc(C)o4)C3c3cccc(O)c3)sc2c1 (stereo unspecified) | inactive
38 | COc1ccc(Cl)cc1N(CC(=O)N(C)C)S(=O)(=O)c1ccc(C)c([N+](=O)[O-])c1 | inactive
39 | COc1ccc([N+](=O)[O-])cc1C(=O)Nc1ccc(Cc2ccncc2)cc1 | inactive
40 | S=C(Nc1ccccc1Cl)N1CCCC(c2ccccc2)=N1 | inactive
41 | CCc1cc2c(CN3CCN(CCO)CC3)cc(=O)oc2cc1O | inactive
42 | CCCCc1c(-c2ccc(Cl)cc2)ncn1CCc1ccccc1OC | 39.8 µM (active)
43 | O=C(Oc1c(-c2ccco2)oc2ccccc2c1=O)c1cccnc1 | inactive
44 | OC(c1cccc(Cl)c1)c1nc(-c2ccc(Oc3ccccc3)cc2)c[nH]1 (stereo unspecified) | 39.8 µM (active)

Row | Compound | Potency
45 | CC(C)(C)C(=O)/C(=C/c1ccncc1)n1cncn1 | 20 µM (active)
46 | CCN(CC)C(=O)c1sc2nc(-c3cccs3)cc(-c3ccc(Cl)cc3)c2c1N | inactive
47 | CCc1cc2c(CN3CCN(C)CC3)cc(=O)oc2cc1O | inactive
48 | Cc1ccc(C(=O)N/N=C/c2ccc(-c3ccc(Br)cc3[N+](=O)[O-])o2)o1 | inactive
49 | CCc1c(C2(O)CCCCC2)[nH]c2ccc(C(F)(F)F)cc12 | 25.1 µM (active)
50 | CCCCCCNC(=O)OC12CN(C(=O)OC(C)C)N(C(=O)OC(C)C)CC1(O)CN(S(=O)(=O)c1ccc(C)cc1)C2 (stereo unspecified) | 25.1 µM (active)
51 | Cc1cnc(NC(=O)c2cc(-c3ccccc3)nn2-c2ccccc2)s1 | inactive
52 | CCNc1nc(SCC(N)=O)nc2sc3c(c12)CCN(C)C3 | inactive
53 | CCCn1nc(NC(=O)C(C)(C)C)c2cc3cc(OC)ccc3nc21 | inactive
54 | CCN(CCCn1c(=S)[nH]c2ccc(N3CCOCC3)cc2c1=O)c1ccccc1 | inactive
55 | CC(=O)Nc1cccc(-c2csc(Nc3cc(C)ccn3)n2)c1 | 25.1 µM (active)
56 | O=C(NCc1nnc2c3ccccc3c(-c3ccccc3)nn12)c1ccc(Cl)cc1 | inactive
57 | COc1ccc(Cl)cc1-c1n[nH]c(SCC(=O)NC2CC2)n1 | inactive
58 | COC(=O)c1ccc(N2C(c3cc(OC)cc(OC)c3)=Cc3ccc(-c4cccnc4)cc3C2CC(=O)C2CC2)cc1 (stereo unspecified) | inactive
59 | O=C(CN1CCc2ccccc21)Nc1ccc2c(c1)OCCCO2 | inactive
60 | O=c1oc2c3c4c(cc2c(C(F)(F)F)c1CCN1CCOCC1)CCCN4CCC3 | inactive
61 | Cc1ccc2c(Cl)cc(Cl)c(OCC(=O)OCC(=O)Nc3ccc(C#N)cc3)c2n1 | inactive
62 | COc1ccc([N+](=O)[O-])cc1NC(=O)C(C)OC(=O)CN1C(=O)C2CC=CCC2C1=O (stereo unspecified) | inactive
63 | CCOc1ccc(CNc2nc3ccccc3n2C)cc1 | inactive
64 | O=c1c2ccccc2nc(/C=C/c2ccc([N+](=O)[O-])o2)n1CCCO | 15.8 µM (active)
65 | CC(C)N1CCN(CC2COc3ccccc3O2)CC1 (stereo unspecified) | inactive
66 | Cc1sc(NC(=O)c2ccccc2)c(C(c2ccc(Cl)cc2)N2CCN(CCO)CC2)c1C (stereo unspecified) | 28.2 µM (active)

Source: ChEMBL document CHEMBL1201862, “PubChem BioAssay data set” (2004)
